Test results as given in the supplement of paper PMC8728848.
Many of the other results were omitted from the sample, so the strongest signals are more common in it than they were.

Key:
Test in all cases: glycan array binding signal (z-score within array); higher = stronger binding
Settings in all cases: glycan notation: IUPAC condensed, linker removed
[1] = target: Fuc(a1-2)Gal(b1-4)[Fuc(a1-3)]GlcNAc(b1-3)Gal(b1-4)[Fuc(a1-3)]GlcNAc
Method in brief: (§1)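 Glycan array data were curated from 3228 arrays in the Consortium for Functional Glycomics database and kept only where the protein sequence was available. Glycan names were converted to IUPAC-condensed notation, and columns mapping to the same glycan were averaged. The binding signal is a within-array Z-score, averaged across arrays of the same protein sequence at different concentrations or buffers and across linkers. Negative Z-scores can be read as non-binding.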

[2] = target: Fuc(a1-2)[Gal(a1-3)]Gal
Method in brief: as §1

[3] = target: Fuc(a1-2)[GalNAc(a1-3)]Gal(b1-4)Glc
Method in brief: as §1

[4] = target: Fuc(a1-3)[Gal(b1-4)]GlcNAc
Method in brief: as §1

[5] = target: Fuc(b1-3)GlcNAc
Method in brief: as §1

[6] = target: Gal(a1-3)Gal
Method in brief: as §1

[7] = target: Gal(b1-3)[Neu5Ac(a2-6)]GalNAc
Method in brief: as §1

[8] = target: Gal(b1-3)[Neu5Ac(a2-6)]GlcNAc(b1-6)Gal(b1-4)Glc
Method in brief: as §1

[9] = target: Gal(b1-4)GlcNAc(b1-3)Gal(b1-4)GlcNAc
Method in brief: as §1

[10] = target: Gal3S6S(b1-4)GlcNAc6S
Method in brief: as §1

[11] = target: GalNAc(b1-3)Gal(a1-4)Gal(b1-4)GlcNAc
Method in brief: as §1

[12] = target: GalNAc(b1-4)GlcNAc
Method in brief: as §1

[13] = target: Glc(b1-6)Glc
Method in brief: as §1

[14] = target: GlcA(b1-3)Gal
Method in brief: as §1

[15] = target: GlcA(b1-6)Gal
Method in brief: as §1

[16] = target: GlcNAc(b1-3)Gal
Method in brief: as §1

[17] = target: GlcNAc(b1-3)Gal(b1-4)GlcNAc(b1-3)Gal(b1-4)GlcNAc
Method in brief: as §1

[18] = target: Kdn(a2-3)Gal(b1-4)GlcNAc
Method in brief: as §1

[19] = target: Man(b1-4)GlcNAc
Method in brief: as §1

[20] = target: Neu5Ac(a2-3)Gal(b1-3)[Fuc(a1-4)]GlcNAc
Method in brief: as §1

[21] = target: Neu5Ac(a2-3)Gal(b1-4)GlcNAc(b1-3)Gal(b1-4)GlcNAc(b1-3)Gal(b1-4)GlcNAc
Method in brief: as §1

[22] = target: Neu5Ac(a2-3)[GalNAc(b1-4)]Gal(b1-4)GlcNAc
Method in brief: as §1

[23] = target: Neu5Ac(a2-8)Neu5Ac
Method in brief: as §1

[24] = target: Neu5Gc(a2-3)Gal(b1-3)[Fuc(a1-4)]GlcNAc
Method in brief: as §1

[25] = target: Neu5Gc(a2-3)Gal(b1-4)GlcNAc
Method in brief: as §1

[26] = target: Neu5Gc(a2-6)Gal(b1-4)GlcNAc
Method in brief: as §1

B1: AICL (Homo sapiens), Q92478 (protein)
chain: MMTKHKKCFIIVGVLITTNIITLIVKLTRDSQSLCPYDWIGFQNKCYYFSKEEGDWNSSKYNCSTQHADLTIIDNIEEMNFLRRYKCSSDHWIGLKMAKNRTGQWVDGATFTKSFGMRGSEGCAYLSDDGAATARCYTERKWICRKRIH
- glycan array binding signal (z-score) [1]: -0.049
- glycan array binding signal (z-score) [2]: -0.508
- glycan array binding signal (z-score) [3]: -0.265
- glycan array binding signal (z-score) [4]: -0.169
- glycan array binding signal (z-score) [5]: -0.469
- glycan array binding signal (z-score) [6]: -0.224
- glycan array binding signal (z-score) [7]: -0.085
- glycan array binding signal (z-score) [8]: -0.359
- glycan array binding signal (z-score) [9]: -0.439
- glycan array binding signal (z-score) [10]: 5.26
- glycan array binding signal (z-score) [11]: -0.363
- glycan array binding signal (z-score) [12]: -0.322
- glycan array binding signal (z-score) [13]: -0.395
- glycan array binding signal (z-score) [14]: 5.65
- glycan array binding signal (z-score) [15]: 4.6
- glycan array binding signal (z-score) [16]: -0.329
- glycan array binding signal (z-score) [17]: -0.374
- glycan array binding signal (z-score) [18]: 2.06
- glycan array binding signal (z-score) [19]: -0.401
- glycan array binding signal (z-score) [20]: -0.312
- glycan array binding signal (z-score) [21]: -0.415
- glycan array binding signal (z-score) [22]: -0.3
- glycan array binding signal (z-score) [23]: 0.384
- glycan array binding signal (z-score) [24]: -0.323
- glycan array binding signal (z-score) [25]: 0.329
- glycan array binding signal (z-score) [26]: -0.267
